From PubChem
PTPN22 act – increases human PTPN22 phosphatase activity; Q9Y2R2; recombinant LYP, DiFMUP fluorescence; 0 = plate median, 100 = signal doubled; activation, % at 2 µM; 0.11% of 96,000 active; AID 697;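 active = activation at 2 µM above a set limit, the mean plus 5 SD, cut at about 37% in these data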
LYP inh 2 – inhibitors of human LYP (PTPN22) phosphatase; Q9Y2R2; recombinant LYP catalytic domain, DiFMUP fluorescence; inhibition, % at 2 µM; 0.21% of 96,000 active; AID 640;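 active = inhibition at 2 µM at or above a set limit, the screen mean plus 3 SD, cut at about 24% in these data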;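 also: 0% = DMSO with enzyme and 100% = enzyme fully blocked by orthovanadate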
IL1B NFkB inh – blocks IL-1B driven NFkB nuclear translocation in HUVEC cells; AID 796; inhibition, % at 2 µM; 0.43% of 94,000 active; HUVEC IL-1B NFkB p65 nuclear translocation imaging;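 active = inhibition above about 30% together with a positive call from visual inspection of the well image, limit read from the data; inconclusive = inhibition above a set limit but visual check negative; inactive = inhibition not above a set limit, visual check negative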;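 also: nuclear over cytoplasmic p65 intensity ratio measured by imaging; 0% = IL-1B stimulated DMSO wells and 100% = unstimulated DMSO wells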
IL1B NFkB pot – enhances IL-1B driven NFkB nuclear translocation. HUVEC IL-1B NFkB p65 nuclear translocation imaging. activation, % at 2 µM. 0.3% of 94,000 active. AID 819;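 active = activation above 40%, about the mean plus 3 SD, also judged a hit on visual image review; inconclusive = activation above 40% but not a hit on visual review; inactive = activation not above 40% and no visual hit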;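 also: percent activation is computed from the nuclear over cytoplasmic p65 intensity ratio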
HUVEC tox IL1B – HUVEC cytotoxicity counter-screen, IL-1B stimulated; 0.41% of 94,000 active; cell count reduction, % at 2 µM; HUVEC cell count loss, Hoechst imaging;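 active = cell count reduction more than 3 SD above the screen-wide mean, cut at about 70% in these data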;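 also: normalized per plate to untreated control cells as the no-loss baseline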
Numbers without * were called inactive; ? = inconclusive; · = no result shown. Hits are enriched below; roughly 1.3% of the tested compounds scored in any of these assays.

SMILES	PTPN22 act	LYP inh 2	IL1B NFkB inh	IL1B NFkB pot	HUVEC tox IL1B
Cc1cc(C)n2nc(SCc3cc(=O)oc4cc(O)ccc34)nc2n1	-28	29*	-8	8	-5
NS(=O)(=O)c1ccc(CNC(=O)CC23CC4CC(CC(C4)C2)C3)cc1	19	-23	32*	-32	12
CCCCS(=O)(=O)/C=C\C=C/S(=O)(=O)CCCC	-2	0	95*	-95	58
COc1cc(C2C(C(C)=O)=C(O)C(=O)N2CCc2ccc(OC)c(OC)c2)ccc1O (stereo unspecified)	-3	0	18	-17	-24
C(=C\c1ccccc1)/CN1CCN(c2ncnc3c2oc2ccccc23)CC1	0	1	-40	40*	-28
O=C(NCCc1ccncc1)c1ccccc1F	-5	2	-10	10	-24
CCCc1nc(-c2cc3ccc(C)cc3[nH]c2=O)no1	24	-28	8	-8	84*
CC(=O)Nc1ccccc1NS(=O)(=O)c1ccc(Cl)cc1	5	-6	30*	-30	15
COc1ccc2c(C)cc(=O)oc2c1C	-2	1	-2	2	5
CCN1CCCC1Cn1cnc2c([nH]c3ccc(Cl)cc32)c1=O (stereo unspecified)	-7	6	-4	4	-3
O=C(N/N=C/C=C/c1ccccc1)c1n[nH]c2c1CCC2	0	-1	34*	-34	47
COC(=O)Nc1ccc(S(=O)(=O)Nc2ccccc2F)cc1	1	-2	5	-5	-34
O=C(O)c1cc(S(=O)(=O)NCc2ccco2)c(Cl)cc1Cl	-2	2	-2	2	26
O=S(=O)(NCCSc1nnc(-c2ccco2)n1-c1ccccc1)c1ccccc1	7	-7	-86	86*	5
CCN(CC)c1ccc(N2C(=O)/C(=C/c3cccnc3)SC2=S)cc1	5	-2	-6	6	13
CCCC1CCc2c(sc(N)c2C(N)=O)C1 (stereo unspecified)	-1	0	-2	2	10
CCCCn1nnnc1NCc1cccc(OC)c1OC	1	-3	-114	114*	-7
COC(=O)C1=C(C)N=C2SC(C#N)=C(N)N2C1c1ccc(OCc2ccccc2)cc1 (stereo unspecified)	-2	0	-18	18	5
CCCCN(CCCNC(=O)c1ccc2nc(N3CCOCC3)sc2c1)Cc1ccccc1	1	-2	-22	22	15
NC(=O)C1CCN(C(=O)OCc2ccccc2)CC1	-9	11	-17	17	14
Cc1ccc(CNC(=O)C(Cc2ccccc2)NS(=O)(=O)c2cccs2)cc1 (stereo unspecified)	-4	2	33*	-33	-4
CC12CCC(C(=O)Nc3cccc4ccccc34)(C1Br)C2(C)C (stereo unspecified)	28	-24	-2	2	8
Cc1nc2ccc(S(=O)(=O)NCC(=O)NCc3ccc4c(c3)OCO4)cc2s1	-27	27*	-12	12	-29
CC(=O)NCCc1nc2ccccc2[nH]1	-11	9	6	-6	4
COc1cc(NC(=O)c2cc3ccccc3o2)c(OC)cc1Cl	-2	2	100*	-100	78*
SMILES	PTPN22 act	LYP inh 2	IL1B NFkB inh	IL1B NFkB pot	HUVEC tox IL1B
Cn1cnc2c(N3CCCCC3)nccc21	-1	-1	-4	4	93*
C/C(=N\O)c1ccc(N2C(=O)C3CC=C(Cl)CC3C2=O)cc1 (stereo unspecified)	16	-21	5	-5	92*
CCOC(=O)c1c(N2C(=O)Nc3cc(Cl)c(Cl)cc3N2O)sc2c1CCCCC2	-30	32*	-8	8	14
CC(=O)c1cc(F)c(N2CCN(C(=O)COc3ccc(F)cc3)CC2)cc1C	13	-14	-16	16	83*
CCC1CCCCN1C(=O)CSc1nnc(CNC(=O)c2ccco2)o1 (stereo unspecified)	10	-11	-3	3	-1
COCCCNC(=O)c1nc2c(nnn2Cc2cc(C)ccc2C)c(=O)[nH]1	13	-17	-41	41*	93*
CCOC(=O)CSc1nnc(Cc2ccccc2)n1CC1CCCO1 (stereo unspecified)	5	-7	-52	52*	14
N#Cc1nc(-c2ccco2)oc1N1CCC(Cc2ccccc2)CC1	2	-1	5	-5	3
O=C(CSc1nnc(Cn2nnc(-c3ccccc3)n2)n1-c1ccccc1)Nc1ccc(F)cc1	-4	-1	99*	-99	90*
O=C(Cn1ncc2c(=O)oc3ccccc3c21)Nc1nc2ccccc2s1	-20	17	5	-5	3
CCOC(=O)c1ccc(S(=O)(=O)Nc2ccc3cn[nH]c3c2)cc1	-9	6	7	-7	-10
CCCCNC(=S)NNC(=O)c1ccco1	-5	4	6	-6	-7
Cc1cccc(NC2=C(Cl)C(=O)OC2NC(=O)c2ccccc2)c1 (stereo unspecified)	7	-4	-20	21	-55
Cc1noc(-c2ccccc2OC(=O)c2ccccc2)n1	1	-1	-53	53*	1
Cc1nc2ccc(S(=O)(=O)N(C)CC(=O)NCc3ccc4c(c3)OCO4)cc2s1	-2	1	4	-4	6
COc1ccc(OC)c(C2C(C(=O)Nc3cccnc3)=C(C)NC3=C2C(=O)CCC3)c1 (stereo unspecified)	10	-11	-42	42*	-21
COc1ccc2cc(CN(Cc3ccco3)Cc3nnnn3C3CCCCC3)c(=O)[nH]c2c1	-7	5	4	-4	25
O=C(NCCCO)c1nc2ccccc2s1	-8	11	-42	42*	10
CC1=NCC(C)c2c1[nH]c1ccccc21 (stereo unspecified)	-12	15	8	-7	-12
Cc1nnc(NC(=O)CSc2ncnc3scc(-c4ccccc4)c23)s1	21	-20	-9	9	0
O=C(NCN1CCCCC1)c1cnccn1	-1	7	-12	12	90*
COCCN(C(=O)Cc1cccs1)C(C(=O)NCc1ccc(OC)cc1)c1ccccc1 (stereo unspecified)	3	0	12	-12	-6
C=CCn1nnc2sc3c(c2c1=O)CCC(C)C3 (stereo unspecified)	0	1	48*	-48	-47
CN1CCN(c2ncccc2S(=O)(=O)N2CCCCC2)CC1	2	-3	-26	26	-18
CC(C)(C)c1ccc(C(=O)CSc2n[nH]c(=O)[nH]c2=O)cc1	7	-7	-5	5	4
Cc1noc(C)c1CSc1nc2ccccc2c(=O)n1-c1ccc(Cl)cc1	-7	9	1	-1	89*
CCCCn1nnnc1NCc1ccc(OC)c(OC)c1	4	-7	-10	10	-56
COc1ccc2c(c1OC)C(=O)N1N=C(c3ccc(O)cc3)CC21 (stereo unspecified)	0	5	-9	9	-37
